This is an account of results in publication PMC7862700, “An all-to-all approach to the identification of sequence-specific readers for epigenetic DNA modifications on cytosine”.

Holding throughout (assay): DAPPL (digital affinity profiling via proximity ligation, sequencing); 10 mM Tris-HCl pH 7.5, 50 mM NaCl, 1 mM DTT, 4% glycerol, room temperature, 30 min; GST-TFs on glutathione beads, 16-mer random dsDNA library, 0.1% formaldehyde crosslink after washing; high values mean tight binding
The target in test [1] is T1, FEV (Homo sapiens, UniProt Q99581 1-238).
T1 sequence: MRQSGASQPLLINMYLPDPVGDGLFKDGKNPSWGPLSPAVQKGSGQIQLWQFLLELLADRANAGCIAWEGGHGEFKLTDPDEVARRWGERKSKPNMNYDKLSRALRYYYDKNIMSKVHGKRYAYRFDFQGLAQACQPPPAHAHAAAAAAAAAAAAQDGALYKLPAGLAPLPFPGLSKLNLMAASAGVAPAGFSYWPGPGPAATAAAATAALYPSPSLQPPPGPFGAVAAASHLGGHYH
Particulars: protein: recombinant; tags: N-terminal GST; dsDNA, one strand shown. A digest of the protocol:
(§1)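 Pools of DNA-barcoded human transcription factors, expressed in yeast as GST fusions on glutathione beads and combined with a tag-only sample, were incubated with 200 nmole of a 16-mer random double-stranded DNA library. Incubation took 30 min at room temperature in Tris/NaCl/DTT/glycerol buffer and was followed by washing, 0.1% formaldehyde crosslinking, proximity ligation (BsaI/T4 ligase, 1 h, 37 °C), PCR amplification and sequencing on an Illumina NextSeq500. Binding signal is the ratio of a hexamer's read frequency for a factor to its frequency for the tag-only sample.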

The target of test [2] is ETV5 (Homo sapiens, UniProt P41161 1-510). The following applies: protein: recombinant; tags: N-terminal GST; dsDNA, one strand shown. The method in brief:
as §1

The target in test [3] is HSF1 (Homo sapiens, UniProt Q00613 1-529). The following applies: protein: recombinant; tags: N-terminal GST; chain copies: 3; dsDNA, one strand shown. A digest of the protocol: as §1
Sequence of HSF1 (Q00613 whole entry): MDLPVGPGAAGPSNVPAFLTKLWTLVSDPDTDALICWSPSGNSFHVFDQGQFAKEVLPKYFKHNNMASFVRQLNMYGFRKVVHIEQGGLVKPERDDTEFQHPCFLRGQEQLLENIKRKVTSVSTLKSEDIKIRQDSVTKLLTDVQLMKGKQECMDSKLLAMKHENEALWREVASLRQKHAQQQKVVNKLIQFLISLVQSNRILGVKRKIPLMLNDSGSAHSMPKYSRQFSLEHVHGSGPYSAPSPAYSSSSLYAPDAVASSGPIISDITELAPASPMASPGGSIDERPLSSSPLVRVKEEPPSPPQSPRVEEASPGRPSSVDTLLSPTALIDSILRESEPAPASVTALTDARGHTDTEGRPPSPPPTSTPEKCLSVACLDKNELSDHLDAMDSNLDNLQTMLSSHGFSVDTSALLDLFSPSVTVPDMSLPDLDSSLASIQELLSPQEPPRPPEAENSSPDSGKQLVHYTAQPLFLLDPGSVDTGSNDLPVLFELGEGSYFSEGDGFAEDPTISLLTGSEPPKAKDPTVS
In test [4] the target is T2, SPIC (Homo sapiens, UniProt Q8N5J4 1-248).
T2 sequence: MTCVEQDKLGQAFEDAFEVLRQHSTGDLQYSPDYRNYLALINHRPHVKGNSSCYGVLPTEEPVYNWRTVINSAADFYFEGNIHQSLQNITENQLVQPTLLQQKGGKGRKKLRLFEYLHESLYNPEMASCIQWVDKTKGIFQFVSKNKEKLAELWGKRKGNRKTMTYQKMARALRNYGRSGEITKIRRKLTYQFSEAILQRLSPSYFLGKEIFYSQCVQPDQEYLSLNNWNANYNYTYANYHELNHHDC
Particulars: protein: recombinant; tags: N-terminal GST; dsDNA, one strand shown. The method in brief:
as §1

Test [5] addresses ELF4 (Homo sapiens, UniProt Q99607 1-663). The following applies: protein: recombinant; tags: N-terminal GST; dsDNA, one strand shown. The method in brief: as §1
For test [6], the target named is T3, ELK4 (Homo sapiens, UniProt P28324-2 1-405).
T3 sequence: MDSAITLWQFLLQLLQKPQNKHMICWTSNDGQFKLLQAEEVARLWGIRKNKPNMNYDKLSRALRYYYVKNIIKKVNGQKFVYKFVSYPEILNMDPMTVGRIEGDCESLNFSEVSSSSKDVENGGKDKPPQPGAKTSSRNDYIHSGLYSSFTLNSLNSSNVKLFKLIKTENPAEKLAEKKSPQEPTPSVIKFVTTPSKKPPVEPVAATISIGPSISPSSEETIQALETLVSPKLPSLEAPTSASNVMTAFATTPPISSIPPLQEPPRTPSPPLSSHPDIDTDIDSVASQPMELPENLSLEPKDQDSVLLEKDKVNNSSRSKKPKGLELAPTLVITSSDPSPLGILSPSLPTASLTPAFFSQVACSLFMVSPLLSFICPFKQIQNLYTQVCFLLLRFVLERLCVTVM
Particulars: protein: recombinant; tags: N-terminal GST; dsDNA, one strand shown. The method in brief:
as §1

Test [7] concerns the target T4, ETV2 (Homo sapiens, UniProt O00321 1-342).
T4 sequence: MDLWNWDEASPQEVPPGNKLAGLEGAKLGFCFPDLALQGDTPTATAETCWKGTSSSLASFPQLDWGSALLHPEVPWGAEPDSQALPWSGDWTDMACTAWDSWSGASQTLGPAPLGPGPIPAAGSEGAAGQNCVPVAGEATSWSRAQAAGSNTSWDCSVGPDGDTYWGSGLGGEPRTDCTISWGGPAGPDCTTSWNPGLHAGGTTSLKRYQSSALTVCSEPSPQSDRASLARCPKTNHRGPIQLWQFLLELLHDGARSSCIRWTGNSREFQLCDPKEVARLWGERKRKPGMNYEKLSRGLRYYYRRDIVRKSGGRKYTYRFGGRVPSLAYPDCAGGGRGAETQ
The following applies: protein: recombinant; tags: N-terminal GST; dsDNA, one strand shown. A digest of the protocol: as §1

Test [8] addresses T5, ELF3 (Homo sapiens, UniProt P78545 1-371).
T5 sequence: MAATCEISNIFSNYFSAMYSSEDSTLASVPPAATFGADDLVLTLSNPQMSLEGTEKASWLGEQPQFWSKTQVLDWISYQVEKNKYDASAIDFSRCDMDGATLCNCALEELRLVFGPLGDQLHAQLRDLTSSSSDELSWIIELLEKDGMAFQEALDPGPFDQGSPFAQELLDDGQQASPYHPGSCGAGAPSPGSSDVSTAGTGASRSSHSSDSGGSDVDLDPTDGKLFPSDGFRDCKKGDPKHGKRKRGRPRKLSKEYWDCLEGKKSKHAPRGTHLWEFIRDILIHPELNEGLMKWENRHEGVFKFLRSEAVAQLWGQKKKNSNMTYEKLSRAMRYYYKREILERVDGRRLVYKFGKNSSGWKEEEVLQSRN
The following applies: protein: recombinant; tags: N-terminal GST; dsDNA, one strand shown. A digest of the protocol: as §1

For test [9], the target named is CRX (Homo sapiens, UniProt O43186 1-299). The following applies: protein: recombinant; tags: N-terminal GST; dsDNA, one strand shown. The method in brief:
as §1

In test [10] the target is ETV1 (Homo sapiens, UniProt P50549 1-477). The following applies: protein: recombinant; tags: N-terminal GST; dsDNA, one strand shown. The method in brief:
as §1

Test [11] addresses T6, ERF (Homo sapiens, UniProt P50548 1-548).
T6 sequence: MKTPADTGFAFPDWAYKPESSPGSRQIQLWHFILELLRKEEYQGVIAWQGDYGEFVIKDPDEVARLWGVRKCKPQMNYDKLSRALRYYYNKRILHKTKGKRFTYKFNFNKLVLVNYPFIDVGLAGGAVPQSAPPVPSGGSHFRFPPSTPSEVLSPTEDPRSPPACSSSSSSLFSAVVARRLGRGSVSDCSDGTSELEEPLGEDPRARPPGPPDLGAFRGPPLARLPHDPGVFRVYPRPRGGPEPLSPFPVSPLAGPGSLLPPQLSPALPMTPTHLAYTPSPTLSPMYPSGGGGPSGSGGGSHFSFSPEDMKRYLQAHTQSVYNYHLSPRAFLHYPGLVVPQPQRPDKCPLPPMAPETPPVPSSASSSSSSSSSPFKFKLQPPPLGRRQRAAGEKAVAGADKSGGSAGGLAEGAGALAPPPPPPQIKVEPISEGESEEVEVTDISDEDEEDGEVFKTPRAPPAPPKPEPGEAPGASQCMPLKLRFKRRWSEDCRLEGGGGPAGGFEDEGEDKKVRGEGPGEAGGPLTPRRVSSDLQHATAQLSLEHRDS
The following applies: protein: recombinant; tags: N-terminal GST; dsDNA, one strand shown. A digest of the protocol:
as §1

Test [12] has as its target T7, ETV3L (Homo sapiens, UniProt Q6ZN32 1-361).
T7 sequence: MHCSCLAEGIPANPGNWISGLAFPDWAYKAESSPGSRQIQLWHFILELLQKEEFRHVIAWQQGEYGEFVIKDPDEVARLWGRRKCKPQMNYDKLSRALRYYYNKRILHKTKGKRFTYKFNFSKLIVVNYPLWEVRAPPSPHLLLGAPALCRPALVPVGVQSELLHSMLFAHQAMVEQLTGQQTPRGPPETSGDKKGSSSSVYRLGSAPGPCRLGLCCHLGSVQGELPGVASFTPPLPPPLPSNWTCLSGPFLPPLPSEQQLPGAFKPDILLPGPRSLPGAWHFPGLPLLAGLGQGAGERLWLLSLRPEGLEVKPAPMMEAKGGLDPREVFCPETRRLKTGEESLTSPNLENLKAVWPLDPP
Particulars: protein: recombinant; tags: N-terminal GST; dsDNA, one strand shown. A digest of the protocol:
as §1

Test [13] addresses T8, ETS2 (Homo sapiens, UniProt P15036 1-469).
T8 sequence: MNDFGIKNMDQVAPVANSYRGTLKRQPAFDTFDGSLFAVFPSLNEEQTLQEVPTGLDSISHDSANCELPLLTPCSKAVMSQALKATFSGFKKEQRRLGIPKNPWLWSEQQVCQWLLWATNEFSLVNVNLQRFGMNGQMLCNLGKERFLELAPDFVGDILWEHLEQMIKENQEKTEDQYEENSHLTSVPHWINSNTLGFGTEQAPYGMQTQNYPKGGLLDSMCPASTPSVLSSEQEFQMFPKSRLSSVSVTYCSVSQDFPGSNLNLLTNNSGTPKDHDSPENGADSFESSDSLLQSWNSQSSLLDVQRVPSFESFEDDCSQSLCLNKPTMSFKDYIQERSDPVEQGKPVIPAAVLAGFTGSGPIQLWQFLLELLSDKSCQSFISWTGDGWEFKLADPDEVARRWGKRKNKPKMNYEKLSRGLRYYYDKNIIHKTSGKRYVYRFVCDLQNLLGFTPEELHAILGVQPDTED
Particulars: protein: recombinant; tags: N-terminal GST; dsDNA, one strand shown. A digest of the protocol:
as §1

In test [14] the target is T9, SPDEF (Homo sapiens, UniProt O95238 1-335).
T9 sequence: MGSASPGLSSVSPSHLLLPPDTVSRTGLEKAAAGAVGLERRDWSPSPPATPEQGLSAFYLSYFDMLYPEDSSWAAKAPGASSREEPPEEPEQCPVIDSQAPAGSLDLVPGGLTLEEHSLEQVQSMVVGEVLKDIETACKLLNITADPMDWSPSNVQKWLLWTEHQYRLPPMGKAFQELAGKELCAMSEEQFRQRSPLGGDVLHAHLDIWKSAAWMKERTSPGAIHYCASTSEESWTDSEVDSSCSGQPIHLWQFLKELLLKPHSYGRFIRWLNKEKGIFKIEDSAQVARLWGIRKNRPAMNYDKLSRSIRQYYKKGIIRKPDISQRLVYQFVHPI
Particulars: protein: recombinant; tags: N-terminal GST; dsDNA, one strand shown. The method in brief:
as §1

Test [15] has as its target T10, ETV7 (Homo sapiens, UniProt Q9Y603 1-341).
T10 sequence: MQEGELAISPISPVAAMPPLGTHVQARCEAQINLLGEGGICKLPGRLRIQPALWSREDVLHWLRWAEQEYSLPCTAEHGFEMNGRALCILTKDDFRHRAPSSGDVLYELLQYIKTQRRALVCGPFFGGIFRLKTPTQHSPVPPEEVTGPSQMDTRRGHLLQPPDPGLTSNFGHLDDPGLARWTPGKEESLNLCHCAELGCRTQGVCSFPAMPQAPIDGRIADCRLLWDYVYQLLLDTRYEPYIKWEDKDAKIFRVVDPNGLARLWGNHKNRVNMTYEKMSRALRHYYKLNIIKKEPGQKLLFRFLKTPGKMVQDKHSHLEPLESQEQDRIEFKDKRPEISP
Particulars: protein: recombinant; tags: N-terminal GST; dsDNA, one strand shown. A digest of the protocol: as §1

Test [16] has as its target T11, ELF5 (Homo sapiens, UniProt Q9UKW6-2 1-255).
T11 sequence: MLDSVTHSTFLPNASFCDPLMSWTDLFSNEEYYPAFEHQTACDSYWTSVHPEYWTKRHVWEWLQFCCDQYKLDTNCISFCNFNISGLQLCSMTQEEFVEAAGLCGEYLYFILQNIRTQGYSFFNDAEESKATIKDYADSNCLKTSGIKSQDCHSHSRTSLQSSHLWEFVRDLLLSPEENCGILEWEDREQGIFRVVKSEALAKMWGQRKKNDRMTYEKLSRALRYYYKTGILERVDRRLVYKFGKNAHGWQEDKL
The following applies: protein: recombinant; tags: N-terminal GST; dsDNA, one strand shown. The method in brief: as §1

Test [17] deals with T12, ETV3 (Homo sapiens, UniProt P41162-2 1-143).
T12 sequence: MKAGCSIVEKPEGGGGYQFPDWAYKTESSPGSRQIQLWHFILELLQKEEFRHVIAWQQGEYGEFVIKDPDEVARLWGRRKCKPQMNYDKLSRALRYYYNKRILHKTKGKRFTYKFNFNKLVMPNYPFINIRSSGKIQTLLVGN
The following applies: protein: recombinant; tags: N-terminal GST; dsDNA, one strand shown. The method in brief: as §1

In test [18] the target is ETV6 (Homo sapiens, UniProt P41212 1-452). Particulars: protein: recombinant; tags: N-terminal GST; dsDNA, one strand shown. A digest of the protocol: as §1
Sequence of ETV6 (P41212 whole entry): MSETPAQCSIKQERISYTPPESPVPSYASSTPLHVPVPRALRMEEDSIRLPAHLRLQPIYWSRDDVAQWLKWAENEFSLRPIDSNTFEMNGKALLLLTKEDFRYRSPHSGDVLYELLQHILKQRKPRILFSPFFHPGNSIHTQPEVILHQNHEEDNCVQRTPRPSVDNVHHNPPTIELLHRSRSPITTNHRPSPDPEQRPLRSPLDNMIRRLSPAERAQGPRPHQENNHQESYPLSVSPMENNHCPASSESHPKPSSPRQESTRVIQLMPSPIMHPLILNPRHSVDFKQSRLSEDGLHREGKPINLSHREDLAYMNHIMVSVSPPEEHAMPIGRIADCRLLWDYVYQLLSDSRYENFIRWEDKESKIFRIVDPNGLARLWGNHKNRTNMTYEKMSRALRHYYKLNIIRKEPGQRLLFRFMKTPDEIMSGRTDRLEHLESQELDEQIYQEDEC

Sequence of ELF4 (Q99607 whole entry): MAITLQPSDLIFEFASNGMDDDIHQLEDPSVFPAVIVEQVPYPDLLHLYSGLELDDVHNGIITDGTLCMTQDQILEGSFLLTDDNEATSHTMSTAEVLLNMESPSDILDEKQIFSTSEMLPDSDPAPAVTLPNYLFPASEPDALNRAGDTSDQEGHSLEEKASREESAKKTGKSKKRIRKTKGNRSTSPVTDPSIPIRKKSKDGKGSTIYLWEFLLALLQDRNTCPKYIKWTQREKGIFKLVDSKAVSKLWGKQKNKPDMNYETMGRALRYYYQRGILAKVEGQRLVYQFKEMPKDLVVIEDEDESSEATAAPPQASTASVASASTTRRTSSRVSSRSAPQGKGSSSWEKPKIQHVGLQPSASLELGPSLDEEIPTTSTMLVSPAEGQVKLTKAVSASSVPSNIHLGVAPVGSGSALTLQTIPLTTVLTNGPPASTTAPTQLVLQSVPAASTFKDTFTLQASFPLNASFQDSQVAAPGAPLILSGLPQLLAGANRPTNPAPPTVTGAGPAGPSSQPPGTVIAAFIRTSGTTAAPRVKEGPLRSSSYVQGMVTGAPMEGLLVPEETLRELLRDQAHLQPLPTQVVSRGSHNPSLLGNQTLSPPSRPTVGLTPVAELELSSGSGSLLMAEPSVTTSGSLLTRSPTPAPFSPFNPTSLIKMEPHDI
Sequence of ETV1 (P50549 whole entry): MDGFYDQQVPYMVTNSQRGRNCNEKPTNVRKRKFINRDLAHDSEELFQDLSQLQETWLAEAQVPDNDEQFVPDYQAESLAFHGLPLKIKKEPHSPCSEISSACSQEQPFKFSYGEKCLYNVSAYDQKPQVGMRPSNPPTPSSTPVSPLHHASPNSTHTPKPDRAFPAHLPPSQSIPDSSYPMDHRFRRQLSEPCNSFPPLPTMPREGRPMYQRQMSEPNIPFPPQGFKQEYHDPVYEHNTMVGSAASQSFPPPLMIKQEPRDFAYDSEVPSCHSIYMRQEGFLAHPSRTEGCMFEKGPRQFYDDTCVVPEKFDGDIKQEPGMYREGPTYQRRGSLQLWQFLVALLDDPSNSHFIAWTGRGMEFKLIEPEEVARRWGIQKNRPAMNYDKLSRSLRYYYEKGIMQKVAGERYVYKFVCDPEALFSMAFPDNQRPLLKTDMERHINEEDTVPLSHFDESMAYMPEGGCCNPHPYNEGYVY
Sequence of ETV5 (P41161 whole entry): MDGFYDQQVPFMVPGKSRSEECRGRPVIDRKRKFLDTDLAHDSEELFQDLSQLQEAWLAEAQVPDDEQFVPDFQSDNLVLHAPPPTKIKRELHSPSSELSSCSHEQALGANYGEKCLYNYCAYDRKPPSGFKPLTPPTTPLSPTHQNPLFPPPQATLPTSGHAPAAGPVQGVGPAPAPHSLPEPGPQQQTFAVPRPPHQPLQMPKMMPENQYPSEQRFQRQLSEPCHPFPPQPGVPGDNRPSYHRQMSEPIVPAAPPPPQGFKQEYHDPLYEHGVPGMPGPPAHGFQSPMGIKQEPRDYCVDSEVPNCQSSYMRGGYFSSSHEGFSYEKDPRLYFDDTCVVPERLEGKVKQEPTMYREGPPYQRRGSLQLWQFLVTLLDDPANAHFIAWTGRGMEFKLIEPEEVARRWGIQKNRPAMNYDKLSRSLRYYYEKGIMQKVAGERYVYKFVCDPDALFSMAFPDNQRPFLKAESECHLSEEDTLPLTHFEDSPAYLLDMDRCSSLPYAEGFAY
Sequence of CRX (O43186 whole entry): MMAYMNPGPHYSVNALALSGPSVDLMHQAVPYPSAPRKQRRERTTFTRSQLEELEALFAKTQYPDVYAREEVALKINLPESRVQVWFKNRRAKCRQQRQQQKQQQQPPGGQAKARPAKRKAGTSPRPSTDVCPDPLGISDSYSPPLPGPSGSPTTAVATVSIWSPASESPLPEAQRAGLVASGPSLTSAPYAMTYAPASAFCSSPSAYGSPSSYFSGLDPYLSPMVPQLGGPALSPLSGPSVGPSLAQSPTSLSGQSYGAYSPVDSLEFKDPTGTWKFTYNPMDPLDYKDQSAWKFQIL

Regarding CAATTA, the binding signal in test [1] is 1.08 fold enrichment (6-mer frequency, TF over GST control); in [2] it was 1.16 fold enrichment (6-mer frequency, TF over GST control); in test [3] it was 1.12 fold enrichment (6-mer frequency, TF over GST control); in test [4], 1.05 fold enrichment (6-mer frequency, TF over GST control); in test [5], 1.14 fold enrichment (6-mer frequency, TF over GST control); in test [6], 1.05 fold enrichment (6-mer frequency, TF over GST control). In addition, the binding signal in [7] is 1.03 fold enrichment (6-mer frequency, TF over GST control); in [8], 1.22 fold enrichment (6-mer frequency, TF over GST control); in test [9], 1.25 fold enrichment (6-mer frequency, TF over GST control); in test [10], 1.09 fold enrichment (6-mer frequency, TF over GST control); in test [11] it was 1.13 fold enrichment (6-mer frequency, TF over GST control); in [12], 1.11 fold enrichment (6-mer frequency, TF over GST control). Moreover, the binding signal in test [13] was 1.16 fold enrichment (6-mer frequency, TF over GST control); in test [14], 1.06 fold enrichment (6-mer frequency, TF over GST control); in [15] it was 1.15 fold enrichment (6-mer frequency, TF over GST control); in test [16], 1.13 fold enrichment (6-mer frequency, TF over GST control); in test [17], 1.18 fold enrichment (6-mer frequency, TF over GST control); in [18], 1.05 fold enrichment (6-mer frequency, TF over GST control).
